Compound activity: PubChem BioAssay, several laboratories
IDE act – boosts human insulin-degrading enzyme activity in HEK cells | P14735 | FAbeta-B cleavage, fluorescence polarization; 0% vehicle, 100% cell-free pure enzyme wells | activation, % at 5.96 µM | 0.073% of 340,000 active;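 active = activation above the mean of all tested compounds plus 3 SD, set per screening campaign, cut at about 17% in these data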
Target sequence (P14735 whole entry, looked up): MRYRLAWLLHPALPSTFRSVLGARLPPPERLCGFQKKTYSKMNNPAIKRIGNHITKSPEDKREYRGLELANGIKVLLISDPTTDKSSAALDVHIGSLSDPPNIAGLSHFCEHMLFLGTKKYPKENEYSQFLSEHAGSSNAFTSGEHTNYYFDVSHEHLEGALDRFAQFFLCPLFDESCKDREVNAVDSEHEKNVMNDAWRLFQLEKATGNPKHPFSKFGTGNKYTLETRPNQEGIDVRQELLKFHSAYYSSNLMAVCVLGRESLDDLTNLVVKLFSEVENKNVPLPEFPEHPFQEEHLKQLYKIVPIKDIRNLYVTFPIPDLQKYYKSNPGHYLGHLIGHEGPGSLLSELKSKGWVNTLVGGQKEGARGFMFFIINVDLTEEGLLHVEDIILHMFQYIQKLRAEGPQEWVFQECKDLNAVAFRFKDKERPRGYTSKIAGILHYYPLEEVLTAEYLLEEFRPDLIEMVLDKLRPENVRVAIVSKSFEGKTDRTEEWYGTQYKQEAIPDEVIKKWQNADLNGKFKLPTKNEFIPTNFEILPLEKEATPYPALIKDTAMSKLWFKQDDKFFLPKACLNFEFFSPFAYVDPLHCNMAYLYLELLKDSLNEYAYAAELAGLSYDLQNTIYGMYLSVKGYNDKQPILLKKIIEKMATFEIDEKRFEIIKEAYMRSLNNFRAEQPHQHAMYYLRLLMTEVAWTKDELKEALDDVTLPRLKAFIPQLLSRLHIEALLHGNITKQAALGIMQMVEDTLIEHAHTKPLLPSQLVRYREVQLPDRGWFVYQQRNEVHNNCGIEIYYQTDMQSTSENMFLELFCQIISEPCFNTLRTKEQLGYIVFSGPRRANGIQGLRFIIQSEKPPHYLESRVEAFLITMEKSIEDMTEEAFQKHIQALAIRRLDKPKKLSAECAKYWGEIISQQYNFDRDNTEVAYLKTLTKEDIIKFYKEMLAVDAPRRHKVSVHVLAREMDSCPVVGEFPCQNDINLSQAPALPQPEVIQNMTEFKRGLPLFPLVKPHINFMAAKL
Cardiac RTF inh – cardiac RTF calcium desensitization. IANBD-labeled cardiac RTF, Ca2+ fluorescence. inhibition, % at 7.15 µM. 0.12% of 340,000 active;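 active = inhibition above the mean inhibition of all tested compounds plus 3 SD, cut at about 17% in these data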;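 also: assay run at fixed EC70 calcium of 1.6 mM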
RTF Ca sens act – increases calcium sensitivity of human cardiac regulated thin filaments; AID 493008; activation, % at 7.2 µM; 0.24% of 340,000 active; IANBD-labeled TnC RTF fluorescence at EC20 calcium; 0% EC20 calcium, 100% full calcium; P19429+P45379;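 active = activation above the mean over all tested compounds plus 3 SD, cut at about 30% in these data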;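 also: rise in fluorescence read as greater calcium sensitivity of cardiac thin filaments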
CRFR2-BP antag – antagonists of CRF-binding protein/CRF-R2 receptor complex; inhibition, % at 11.8 µM; 0.59% of 350,000 active; HEK293 CRF-R2/CRF-BP, CRF-induced calcium fluorescence;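 active = inhibition of the ligand-induced calcium signal above about 50% at the single tested concentration, limit read from the data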
CRFR2-BP ag – agonists of human CRF-binding protein/CRF-R2 receptor complex; HEK293 CRF-R2/CRF-BP, calcium dye fluorescence (FLIPR); percent of saturating CRF peptide response; activation, % at 13.2 µM; 0.46% of 350,000 active; AID 588473;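 active = activation of at least 50%, plus an integration ratio under a set limit after plate pattern correction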
IDE cell inh – cellular human IDE inhibition | HEK cells, FAbetaB cleavage, fluorescence polarization | inhibition, % at 5.59 µM | 0.41% of 320,000 active;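 active = percent inhibition above the average of all tested compounds plus 3 SD, set per screening campaign, cut at about 16% in these data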;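 also: IDE supplied by intact live HEK cells; FP after avidin binding of uncleaved biotin substrate so inhibition keeps polarization high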
IDE cell inh cf – cellular human IDE inhibition, confirmation. shares compounds with IDE cell inh. HEK cells, FAbetaB cleavage, fluorescence polarization. inhibition, % at 5.59 µM. 51% of 1,200 active. AID 435028;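 active = mean inhibition across triplicate wells above the cutoff set by the earlier primary insulin-degrading enzyme screen, cut at about 16% in these data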
HEK293 tox – kills HEK cells in IDE inhibitor counter-screen | shares compounds with IDE cell inh | HEK293 cytotoxicity, ATP luminescence | inhibition, % at 5.59 µM | 28% of 1,200 active | AID 449730; in the data active = inhibition above about 22%
Large screens that a line does not name were inactive (follow-up assays come after a bar, where shown). Sampled rows, rich in hits. Any-hit rate of the full collection: about 1.5%.

Cc1cccc(N=Cc2[nH]c3ccc(Br)c(Cl)c3c2O)c1	RTF Ca sens act 63.1, CRFR2-BP ag 191.9, IDE cell inh 21.8 | IDE cell inh cf 22.8 | HEK293 tox inactive
O=C(Nc1cccc(F)c1)/C(=C\c1ccco1)NC(=O)c1ccco1	none
O=C(c1ccc(S(=O)(=O)N2CCCCCC2)cc1)N1CCN(c2ccccc2F)CC1	none
CN1/C(=C\C=C(/C#N)C(=O)Nc2ccccc2F)C(C)(C)c2ccccc21	RTF Ca sens act 39, CRFR2-BP ag 257, IDE cell inh 25 | IDE cell inh cf 35 | HEK293 tox inactive
N=c1oc2c3c4c(cc2cc1C(=O)Nc1ccccc1)CCCN4CCC3	RTF Ca sens act active, CRFR2-BP ag 270.6, IDE cell inh 51.1 | IDE cell inh cf 25.9 | HEK293 tox inactive
C[n+]1c(-c2ccc(C=NNC(=O)c3ccc(C(=O)NN=Cc4ccc(-c5cn6ccccc6[n+]5C)cc4)cc3)cc2)cn2ccccc21	none (no result: CRFR2-BP antag, CRFR2-BP ag, IDE cell inh)
CC(=O)Nc1nc2ccccc2n1CCOc1ccccc1	none
COc1cc(C2C(C#N)=C(N)Oc3cc(N(C)C)ccc32)cc2c1OCO2 (centres undefined)	CRFR2-BP ag 157.8, IDE cell inh 18.9 | IDE cell inh cf inactive | HEK293 tox 67.1
Cc1ccc(-n2sc3ccccc3c2=O)cc1S(=O)(=O)N1CCCCC1	IDE cell inh 83 | IDE cell inh cf 25 | HEK293 tox inactive
COc1cc2ncnc(NCc3cccc(F)c3F)c2cc1OC	IDE cell inh 18 | IDE cell inh cf inactive | HEK293 tox inactive
N#CCc1nc2ccc(S(=O)(=O)N3CCOCC3)cc2s1	IDE cell inh 45.6 | IDE cell inh cf inactive | HEK293 tox inactive
O=c1c2ccccc2sn1-c1ccc(S(=O)(=O)N2CCCC2)cc1	IDE cell inh 38 | IDE cell inh cf inactive | HEK293 tox inactive
O=C(NCc1cccc2[nH]ccc12)C1CCC(=O)N(CCc2ccc(Cl)cc2)C1 (centres undefined)	none
CC(=O)NC(c1cccs1)c1cc([N+](=O)[O-])c2cccnc2c1O (centres undefined)	IDE cell inh 26.5 | IDE cell inh cf inactive | HEK293 tox 27.2
CCC(=O)NC(c1cccs1)c1cc(Cl)c2ccccc2c1O (centres undefined)	IDE cell inh 17.3 | IDE cell inh cf inactive | HEK293 tox inactive
CSc1ccccc1NC(=O)CN(C)CC(=O)NCC(=O)Nc1ccc(F)cc1	none
Cc1ccc(S(=O)(=O)/N=C2/NC(=O)/C(=C/c3cc([N+](=O)[O-])ccc3O)S2)cc1	CRFR2-BP ag 67, IDE cell inh 58 | IDE cell inh cf 80 | HEK293 tox inactive
O=C(NCc1ccccc1Br)c1cccc2c1C(=O)c1ccc(-c3ccc(OC(F)(F)F)cc3)cc1S2(=O)=O	none
COc1ccccc1CN1C(=NC(=O)C2CCCCC2)SC2CS(=O)(=O)CC21 (centres undefined)	none
S=C(Nc1ccccc1)Nc1nc2ccccc2n1CCOc1ccccc1	IDE cell inh 28.5 | IDE cell inh cf 18.1 | HEK293 tox inactive
CCCCCCc1cc2cc(-c3nnc(-c4ccccc4O)o3)c(=O)oc2cc1O	RTF Ca sens act 58, CRFR2-BP ag 232, IDE cell inh 38 | IDE cell inh cf 118 | HEK293 tox inactive
CCOC(=O)/C(=C/C1=CC(=C/N(C)C)/C(=O)O1)C(C)=O	RTF Ca sens act 52.9, IDE cell inh 16.2 | IDE cell inh cf 23.0 | HEK293 tox inactive
O=C(CCCCCN1C(=O)c2ccccc2C1=O)Nc1ccc(C(=O)O)cc1	none
CCCCn1c(NC(=S)Nc2ccccc2)nc2ccccc21	IDE cell inh 30.6 | IDE cell inh cf inactive | HEK293 tox inactive
O=C(C1=NN(c2ccccc2)C2C(=O)N(c3cccc(Cl)c3)C(=O)C12)c1ccccc1 (centres undefined)	RTF Ca sens act 46.7, CRFR2-BP ag 115.7, IDE cell inh 30.7 | IDE cell inh cf 27.9 | HEK293 tox inactive
O=C(NCCN1CCOCC1)c1ccc(-c2ccccc2)cc1	IDE cell inh 19 | IDE cell inh cf inactive | HEK293 tox inactive
CC(C)Cn1c(-c2ccco2)nc2c(c(=O)c3ccccc3n2C)c1=O	none (no result: IDE act, Cardiac RTF inh, RTF Ca sens act, CRFR2-BP antag, CRFR2-BP ag)
N#C/C(=C\c1ccc(OCCN2CCOCC2)cc1)C(=O)Nc1ccccc1	none
COc1ccc(C(=O)NNC(=S)Nc2ccccc2)cc1	none
CC(C)Cc1csc(NC(=O)c2ccccc2Cl)c1C(=O)O	none
O=C1C=CC2(O[C@H](c3ccccc3)[C@@H](c3ccccc3)O2)[C@H](Sc2ccccc2O)C1	none (no result: IDE cell inh)
COc1ccc(S(=O)(=O)N2CCOCC2)cc1NC(=O)CN1C(=O)NC2(CCC(C)CC2)C1=O (centres undefined)	none (no result: IDE act, Cardiac RTF inh, RTF Ca sens act, IDE cell inh)
Cc1cccc(OCC(=O)NCC(=O)N/N=C/c2cc(Br)ccc2OCc2ccccc2)c1	IDE cell inh 32.2 | IDE cell inh cf inactive | HEK293 tox inactive
Cc1onc(-c2ccccc2)c1C(=O)NN1CCOCC1	none
CCn1c(CCNC(=O)c2ccc(Cl)cc2Cl)n[nH]c1=S	none
C=CCn1c(O)c(N=NC(=S)Nc2ccc(OC)cc2)c2ccccc21	IDE cell inh 17 | IDE cell inh cf inactive | HEK293 tox 57
O=C(O)CCCn1cc(NC(=O)c2sc3ccccc3c2Cl)cn1	none
O=C(Cc1cccs1)Nc1ccc(F)cc1	none
Cc1ccc(N2CCOCC2)c2c1C(=O)c1ccccc1C2=O	none
CCOC(=O)c1ccc(/C=C2/C=C(c3ccccc3)N(c3ccc(Cl)c(C(=O)O)c3)C2=O)cc1	CRFR2-BP ag 95.5, IDE cell inh 16.6 | IDE cell inh cf 44.4 | HEK293 tox 84.1
CCCOC(=O)c1ccc(Oc2coc3c(CN(CC)CC)c(O)ccc3c2=O)cc1	IDE cell inh 20.3 | IDE cell inh cf inactive | HEK293 tox inactive
CC(=O)N(C(C)=O)N1C(=O)c2cccc3c(N4CCOCC4)ccc(c23)C1=O	IDE cell inh 16.9 | IDE cell inh cf inactive | HEK293 tox inactive
CC[n+]1c(C)sc2c3ccsc3ccc21	IDE cell inh 42.0 | IDE cell inh cf inactive | HEK293 tox inactive
O=C(NCCCN1CCOCC1)C(=O)N/N=C/c1cccc2ccccc12	IDE cell inh 16.1 | IDE cell inh cf inactive | HEK293 tox inactive
